# Source: PubChem (National Center for Advancing Translational Sciences (NCATS))
# Rows were chosen to be rich in hits. Some 21% of all compounds tested hit in one or more screens of this group.
# HCMV antiviral = qHTS Assay for inhibitors of the human cytomegalovirus (HCMV). HFF cells, HCMV-luciferase reporter, 72 h; stronger effect = lower value. 410,000 tested, 4.5% active. activity change, negative = inhibition, % at 57.5 µM; in the data active = activity change below about -60%; inconclusive = no clear call, values can overlap the other calls; inactive = above about -39%; also: % is scaled to controls: 0 for no effect and ±100 for the full control effect
#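 HFF cells seeded 16 h at 37C, treated with compounds, infected with luciferase-reporter HCMV at MOI 1 PFU/cell; luciferase read at 72 h post infection, normalized to buffer-only and Salinomycin controls.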
# Shiga toxin inh = A qHTS for Small Molecule Inhibitors of Shiga Toxin; inhibition, % at 38.7 µM; Vero cells, Shiga toxin protein synthesis inhibition reporter; 290,000 tested, 9.2% active; in the data active = inhibition mostly above about 28%, no sharp cut-off; inactive = mostly below about 43%; also: 0% is about no effect
# HCV inh = qHTS Assay for Inhibitors of Hepatitis C Virus (HCV); Huh7.5.1 HCVcc-Cre infection, luciferase reporter, 44 h; AID 651820, 2012; Potency, µM (highest dose often 41.8 µM), for the others: top-dose activity change, negative = inhibition, most hits filed as inhibitors; 340,000 tested, 3.4% active; also: potency is read from the fitted curve at half-maximal effect; % is scaled to controls: 0 for no effect and ±100 for the full control effect
#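 1,000 cells/well; 4 h culture; + compound; + HCVcc-Cre (~0.5 moi); 44 h; luciferase substrate, RT 15 min; read 15 sec.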
# Pf growth 96h = Primary qHTS for delayed death inhibitors of the malarial parasite plastid, 96 hour incubation. P. falciparum luciferase reporter growth, 96 h. Potency, µM (highest dose often 28.7 µM), for the others: top-dose activity change, negative = inhibition, hits mostly inhibitors. 320,000 tested, 6.9% active; also: potency is read from the fitted curve at half-maximal effect; % is scaled to controls: 0 for no effect and ±100 for the full control effect
#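 P. falciparum expressing integrated firefly luciferase, in erythrocytes at 2% hematocrit, 0.05% parasitemia, incubated with compounds 96 h at 37 C, 5% CO2. Growth inhibition read as loss of luminescence; two-generation exposure targets delayed-death apicoplast inhibitors.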
# Pf growth 48h = Primary qHTS for delayed death inhibitors of the malarial parasite plastid, 48 hour incubation; P. falciparum luciferase growth in erythrocytes, 48 h; Potency, µM (top dose mostly 28.7 µM), for the others: top-dose activity change, negative = inhibition, actives largely listed as inhibitors; 310,000 tested, 5.9% active; AID 504832, 2011; also: potency is read from the fitted curve at half-maximal effect; % is scaled to controls: 0 for no effect and ±100 for the full control effect
#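 A one-generation exposure of luciferase-tagged malaria parasites in RPMI 1640/Albumax erythrocyte culture, 37 C and 5% CO2. Inhibition is inferred from decreased luminescence after adding detection reagent.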
# CHX counter = Cycloheximide Counterscreen for Small Molecule Inhibitors of Shiga Toxin; cell reporter, cycloheximide protein synthesis inhibition counterscreen; max response, %; 300,000 tested, 12% active; in the data active = max response mostly above about 13%, no sharp cut-off; inactive = mostly below about 14%; also: read at 38.3 µM for the half of the compounds with a filed dose; 0% is about no effect
# Starred values were filed as active, the others as inactive; ? = inconclusive; . = not tested or not shown; [ ] = remark or other dose. Unless noted, calls follow the shape of the dose curve; as a rule, active = well fitted inhibition curve with a large enough effect; inconclusive = small, poorly fitted or top-dose-only effect, or another doubt; inactive = no such curve, though single readings can be large or run the other way.
SMILES,HCMV antiviral,Shiga toxin inh,HCV inh,Pf growth 96h,Pf growth 48h,CHX counter
COc1ccc(NC(=O)c2oc3ccccc3c2NC(=O)COc2ccc(F)cc2)c(OC)c1,0,.,.,.,.,.
CCOc1ccc(-n2c(=O)c3c4c(sc3n(Cc3cccc(Cl)c3)c2=O)CCCC4)cc1,9,.,.,.,.,.
O=C(Nc1cccc2ccccc12)N1CCN(c2ccc(F)cc2)CC1,-29,-11,1%,1.5µM*,13%,7
CN(C(=O)COC(=O)/C=C/c1cccs1)c1c(N)n(Cc2ccccc2)c(=O)[nH]c1=O,-15,.,9%,7%,0%,.
O=C(CSc1nc2ccccc2c(=O)n1-c1ccc(F)cc1)Nc1ccc(C(=O)O)cc1,36,-17,2%,-12%,-20%,-2
COc1ccccc1C1N(c2cc(Cl)ccc2OC)C(=O)C2CCCN21 (centres undefined),-3,-4,1%,-7%,.,-3
Cc1ccc(NC(=O)CN2C(=O)CSc3ccc(S(=O)(=O)N(C)C)cc32)cc1C,1,.,.,.,.,.
COc1ccc(NC(=O)CSc2nc(N)c3cc4c(nc3n2)CC(C)(C)OC4)cc1,20,1,8%,-17%,45%,-2
Fc1ccc(C2=NOC(c3nnc(-c4ccccc4)o3)C2)cc1 (centres undefined),-65*,6,1%,45%,8%,8
O=C(NNC(=S)Nc1ccccc1Cl)c1ccncc1,52,80,0%,72%,67%,15*
O=C(CSc1ccccc1)NCc1ccc2c(c1)CCN2C(=O)c1ccccc1,19,.,.,.,.,.
O=C(Nc1ccccc1[N+](=O)[O-])c1cc2ccccc2nc1Cl,17,20,-3%,87%,35%,19
O=C(C1CCC(CNc2c(N3CCCCC3)c(=O)c2=O)CC1)N1CCCC1 (centres undefined),-14,-9,15%,-1%,-4%,1
CCCCC(=O)Nc1nc2ccc3nc(C)sc3c2s1,-22,16,7.9µM*,10µM*,?,9
COc1ccc(O)c(/C=N/Nc2nc(Nc3ccccc3)nc(-n3nc(C)cc3C)n2)c1,-77*,40,?,2.1µM*,1.9µM*,-3
C=CCn1c(SCC(=O)NC2CC2)nc2ccccc2c1=O,2,.,-11%,?,?,.
Cc1ccc(NC2CCCN(C(=O)CN3C(=O)CSC3=O)C2)cc1C (centres undefined),-4,-4,.,9%,1%,-2
CCOC(=O)c1ccc(NC(=O)C23CCC(C)(C(=O)O2)C3(C)C)cc1 (centres undefined),40,65*,-2%,18%,44%,50*
CCCC(CCC)=NNC(=O)CN(Cc1ccccc1)S(=O)(=O)c1ccccc1,-3,29,3%,40%,11%,-1
N/C(=N\OC(=O)CCCc1ccccc1)c1ccccc1Cl,42,48,5%,33%,12%,33*
O=C(c1cnn2c(C(F)(F)F)cc(-c3cccs3)nc12)N1CCN(C(c2ccccc2)c2ccccc2)CC1,-23,-2,?,?,0.93µM*,9
CC1CCN(S(=O)(=O)c2cccc(C(=O)N(Cc3ccccc3)c3ccccn3)c2)CC1,-66*,3,-13%,-15%,4%,2
O=C(Nc1cccnc1Cl)c1ccc(Cl)cc1,26,70*,12%,-6%,56%,36*
O=C(CN(Cc1ccc(F)cc1)S(=O)(=O)c1ccccc1)N1CCCCC1,-24,-2,-1%,4.1µM*,?,-4
Cc1cccc(N(Cc2ccccc2)C(=O)c2ccc(F)c(S(=O)(=O)N3CCOCC3)c2)c1,-35,.,?,12µM*,12µM*,.
CCc1ccc2nc(NC(=O)c3cc(C)on3)sc2c1,102,95*,?,-11%,38%,54*
O=C(Nc1ccc(Cl)cc1)c1ccc2c(c1)N(Cc1ccccc1)CCS2,-2,.,.,.,.,.
COc1ccc(-n2nc3cc(C)c(NC(C)=O)cc3n2)cc1,-28,140*,-21%,1%,94%,32*
O=C(COc1ccc(Cl)cc1[N+](=O)[O-])N/N=C/c1cccs1,13,49,?,-2%,16%,31
